Compound activity as filed in PubChem BioAssay.
Most compounds without a hit are left out; they make up all but 3.2% or so of the library.
MsrA inhibitor: inhibits bovine methionine sulfoxide reductase A | purified bovine MsrA, absorbance read-out | hit rate 0.75% among 360,000 | inhibition, % at 15.5 µM | AID 651718; in the data active = inhibition above about 4.5%;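 also: 0% = vehicle wells with enzyme and 100% = reference inhibitor wells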
MsrA act: bovine methionine sulfoxide reductase A activation | purified bovine MsrA, absorbance read-out | activation, % at 10.6 µM | hit rate 0.3% among 360,000; in the data active = activation above about 7.5%;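 also: 0% = vehicle and 100% = reference activator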
HGIII-sPLA2 inh: Inhibits HGIII-sPLA2 liposome hydrolysis, primary screen | QFRET BODIPY PC-A2 liposome hydrolysis, fluorescence | inhibition, % at 12.2 µM | Q9NZ20 | hit rate 0.56% among 370,000;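 active = inhibition above mean plus 3 SD of compounds lying within the high and low control bounds, cut at about 19% in these data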;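 also: 0% = median of test compound wells and 100% = no enzyme DMSO wells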
Target sequence (Q9NZ20 whole entry, looked up): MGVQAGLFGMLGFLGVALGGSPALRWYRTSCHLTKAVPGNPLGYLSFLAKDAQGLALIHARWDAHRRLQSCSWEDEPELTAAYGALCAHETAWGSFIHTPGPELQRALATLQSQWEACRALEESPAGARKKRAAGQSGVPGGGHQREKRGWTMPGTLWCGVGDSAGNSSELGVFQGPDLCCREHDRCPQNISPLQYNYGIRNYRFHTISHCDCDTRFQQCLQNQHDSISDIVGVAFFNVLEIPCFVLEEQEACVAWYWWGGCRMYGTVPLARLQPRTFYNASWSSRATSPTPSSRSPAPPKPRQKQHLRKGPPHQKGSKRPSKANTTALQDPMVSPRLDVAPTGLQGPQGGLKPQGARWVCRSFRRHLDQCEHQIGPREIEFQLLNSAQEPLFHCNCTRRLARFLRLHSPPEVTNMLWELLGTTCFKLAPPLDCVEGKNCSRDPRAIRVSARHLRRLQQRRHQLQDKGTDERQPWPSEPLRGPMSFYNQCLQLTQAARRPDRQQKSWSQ
PG9 Ab binder: binds the HIV-1 gp120 antibody PG9; inhibition, % at 6.7 µM; TR-FRET gp120-PG9 antibody binding; hit rate 0.43% among 360,000; in the data active = inhibition above about 8.5%
rCAG binder: binds r(CAG) RNA repeats; r(CAG) RNA repeat, TO-PRO-1 dye displacement fluorescence; inhibition, % at 3 µM; hit rate 1.3% among 370,000;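 active = inhibition above the plate cutoff, the mean of all test compounds on that plate plus 3 SD, cut at about 35% in these data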;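 also: 0% = DMSO alone and 100% = 100 µM mitoxantrone as full dye displacement; higher means more dye released from RNA so lower well fluorescence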
Numbers without * were called inactive; / = no result shown.

SMILES	MsrA inhibitor	MsrA act	HGIII-sPLA2 inh	PG9 Ab binder	rCAG binder
C=CC[C@@]1(c2ccccc2)Oc2ccccc2-c2nc3ccccc3nc21	/	/	-1	/	4
CC(C)=CCC[C@@]1(C(=O)O)[C@@H]2C/C=C(\C)CC/C=C(\C)CC[C@H]1[C@]1(CC2)CO1	/	/	-6	/	14
Cc1ccc(C(=O)Nc2scc(-c3ccccc3)c2C(=O)O)o1	4.6*	-6	-2	0	13
COc1ccc(Cn2c(NC(=O)c3ccccc3)nc(Cc3ccccc3)c2Cc2ccccc2)cc1	/	/	10	/	6
O=C(c1ccc(F)cc1F)N(Cc1ccccn1)CC1CCCO1 (centres undefined)	/	/	0	/	1
Cc1cc(NS(=O)(=O)c2ccc(NC(=O)CSc3nc4ncc(Br)cc4[nH]3)cc2)nc(C)n1	0	-2	-4	0	11
CCCCC1=CC2=C(c3ccco3)C(=O)C(C)(OC(=O)c3ccc(OC)cc3)C(=O)C2=CN1CCN1CCOCC1 (centres undefined)	/	-1	/	/	/
C(=C\c1ccccc1)/CN1CCN(C(c2ccccc2)c2ccccc2)CC1	-1	0	-10	-1	2
O=C(Nc1ccc2nc(-c3ccco3)c(-c3ccco3)nc2c1)N1CCN(c2ccccn2)CC1	1	-12	-4	-2	44*
Cc1sc2nc(SCC(=O)NCc3ccco3)n(C)c(=O)c2c1C	0	5	-2	2	3
O=C(CO)N/N=C/c1ccccc1F	-1	0	7	-2	36*
O=C(O)CSCC(=O)Nc1ccc(-c2nc3ccccc3s2)cc1	3	-6	-13	1	39*
Cc1cc(C(=O)O[C@H]2CCC[C@@]3(C(=O)N(Cc4ccccc4)c4ccccc43)[C@H]2NC(=O)CCc2ccccc2)no1	/	/	-3	/	5
CC(=C/c1ccccc1)/C=N/Nc1nc(N2CCCCC2)nc(N2CCCCC2)n1	-1	-6	-2	-1	-3
COc1cc(/C=C(/C#N)C(=O)Nc2ccccc2)ccc1OCc1ccc(C(=O)O)cc1	1	-2	-9	-1	40*
CCCC(=O)NC(c1ccc(Cl)cc1Cl)c1ccc2cccnc2c1O (centres undefined)	-1	-5	26*	1	4
Nc1nc(-c2ccco2)c(-c2ccco2)s1	2	-7	1	-4	12
O=C(Nc1ccccc1)c1ccc2nc(-c3ccco3)c(-c3ccco3)nc2c1	0	3	13	2	74*
COc1ccc(/C=C/c2nc3ccccc3n2C)cc1	5.5*	-14	-10	-1	-4
Nc1ccccc1-c1nc2ccccc2[nH]c1=O	1	-2	3	-4	0
Oc1ccc(Br)cc1/C=N/Nc1ncc(-c2ccccc2)cn1	1	-2	4	0	0
Cc1ccc(/C=C/C(=O)Nc2ccc(S(=O)(=O)Nc3onc(C)c3C)cc2)cc1	4	-2	-38	0	68*
COc1ccc(NC(=O)c2nc3ccccc3s2)cc1	1	-13	-7	0	0
Oc1ccc(/C=N/NC(=S)Nc2cccnc2)cc1O	4	-9	12	-5	3
COc1ccc(N2C(=O)CN=C2Nc2nc(C)cc(C)n2)cc1	4.5*	-1	-2	-1	-3
SMILES	MsrA inhibitor	MsrA act	HGIII-sPLA2 inh	PG9 Ab binder	rCAG binder
CC(/C=N/n1c(-c2ccncc2)n[nH]c1=S)=C\c1ccco1	3	0	23*	3	21
CCN(CC)CC(C)(C)C(=O)/C=C/c1ccc(/C=C/C(=O)C(C)(C)CN(CC)CC)cc1	12*	2	-6	-1	0
COc1ccccc1CCNC(=O)c1cnn2c(C(F)F)cc(C)nc12	1	-4	12	0	0
CC1(C)Cc2nc3sc4c(=O)n(CC(=O)NCc5ccccc5)cnc4c3cc2CO1	0	-12	-3	50*	4
CN(C)CCNC(=O)C(c1ccccc1)c1ccccc1	0	-3	-2	0	-1
O=C(O)C/C(=C\c1cc(Br)cs1)c1nc2ccccc2o1	4.6*	-5	-3	-2	10
CSc1nc(-c2ccc(Cl)cc2Cl)[nH]c(=O)c1C#N	1	-3	-22	0	43*
CC(C)CC(C(=O)O)N1C(=O)C2C3c4ccccc4C(c4ccccc43)[C@@H]2C1=O (some centres undefined)	-1	-5	-11	-2	18
